Here are results for 23 molecules from PubChem BioAssay (NCI).

Assay in all cases: NCI-60 one-dose screen, 48 h (100 = growth as untreated, 0 = no growth, -100 = all killed)
Holding throughout (conditions): 10 µM unless noted

Assay [1] deals with SR leukemia.
In assay [2] the test system is RPMI-8226 leukemia.
Assay [3] concerns OVCAR-8 ovarian.
Assay [4] has as its system OVCAR-4 ovarian.
The test system of assay [5] is SK-OV-3 ovarian.
The test system of assay [6] is IGROV1 ovarian.
Assay [7] relates to HS 578T breast.
Assay [8] relates to NCI/ADR-RES ovarian.
Assay [9] concerns OVCAR-3 ovarian.
Assay [10] relates to OVCAR-5 ovarian.

Structures are written as SMILES. Several values for one entry are separate records, joined by “and”; a condition that tells them apart may be missing. Identical values can stand only once. About 83,000 compounds went through this panel and 20% of them were active in at least one assay; those are over-represented in the sample as a whole.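 96-well plates, one dose, 48 hours. Percent growth reported; active if below 10.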 A number with no mark means an inactive call. Activity calls are given as the source filed them.

As for `O=C(O)c1ccc2c3c(ncnc13)-c1ccccc1C2=O`, the growth in assay [1] is 98.4%; in [2] it was 87.1%; in assay [3] it was 79.9%; in assay [4], 91.7%; in [5], 98%; in assay [6] it was 83.4%. Also, the figures for the growth in assay [7] and in assay [8] were 5.48% (active) and 76.9%, respectively.

On to `N#CC1C(=O)SC2c3ccccc3C(=O)c3ccccc3C12` (centres undefined), for which the growth in assay [1] is 90.1%; in assay [2], 94.6%; in assay [3], 99%; in assay [4] it was 99.1%; in [5], 98.2%; in assay [6], 110%. Also, the growth in assay [7] is 96.2%; in [8], 104%.

As for `Cn1c2c(c3ccccc31)CCN1C[C@@H]3CCCC[C@H]3C[C@@H]21`, the growth in assay [1] was 14.1%; in [2], 16.7%; in assay [3], 20.2%; in assay [5], 9.15% (active); in assay [9], -74.3% (active); in assay [7], -16.9% (active). Besides, the growth in [8] was -36.1% (active).

On to `CCN1/C(=C\c2cc[n+](CC)c3ccccc23)C=Cc2ccccc21`, for which the growth in assay [1] was 15.7%; in assay [2] it was 12.6%; in assay [3], 9.96% (active); in assay [5] it was 3.69% (active); in assay [6], 29.8%; in assay [9], 11.8%. Further, the values for the growth in [7] and in assay [8] were 37.4% and 86.9%, respectively.

For the molecule `CCCCCCC(C)c1ccccc1O` (centres undefined) (tested in a mixture with another compound), the growth was 95.6% in [2]; 110% in assay [3]; 104% in assay [10]; 111% in [6]; 101% in assay [7]; 98.6% in [8].

Take `Cc1ccc(C(=Nc2ccccc2)N=P(c2ccccc2)(c2ccccc2)c2ccccc2)cc1`: the growth in assay [2] was -38.6% (active); in assay [3], 6.99% (active); in assay [10], -5.4% (active); in assay [4], 29%; in assay [5], -66.3% (active); in [6], -68.5% (active). Also, the growth in [9] was -37.4% (active); in assay [7] it was -45.8% (active); in [8] it was -10.4% (active).

In the case of `NC1=CC(=O)c2ccccc2C1=O`, the growth in assay [1] is 81.3%; in assay [2], 81.7%; in assay [3], 85.3%; in assay [5], 92.3%; in [6] it was 90.8%; in assay [9] it was 82.6%. Moreover, the growth in assay [7] is 71.6%; in assay [8] it was 88.6%.

Regarding `O=C(Nc1cccc(Br)c1)Oc1ccc(Cl)c2cccnc12`, the growth is 7.23% [100 µM] (active) in assay [1]; 3.35% [100 µM] (active) in assay [2]; 16% [100 µM] in assay [3]; 3.81% [100 µM] (active) in assay [4]; 95.6% [100 µM] in assay [5]; 13.6% [100 µM] in assay [6]. For the same molecule, the growth in assay [9] was -48.7% [100 µM] (active); in assay [7] it was 50.9% [100 µM]; in [8] it was 6.36% [100 µM] (active).

`CCOC(=O)/C=C/c1ccc([N+](=O)[O-])o1`: the growth in [1] is 16.2%; in [2], 74.7%; in assay [3] it was 11.4%; in assay [5], 106%; in assay [6] it was 77.5%; in assay [9], 17.1%. For the same molecule, the growth in [7] is 98.1%; in assay [8], 50.6%.

With `CN(Cc1cnc2nc(N)nc(N)c2n1)c1ccc(C(=O)NC(CCC(=O)O)C(=O)O)cc1` (centres undefined), the growth in assay [2] is 37.3%; in [3], 24%; in assay [10], 44.9%; in assay [4] it was 61.3%; in [5], 59.3%; in assay [6] it was 31.2%. In addition, the growth was 76.6% in assay [7] and 26.7% in assay [8].

For `CCCCCCCCCCCCCCCCN(CC)CC`, the growth in assay [2] was -60.1% (active); in assay [3], -38.3% (active); in assay [4], -6.38% (active); in [5] it was -46.1% (active); in assay [6] it was -90.5% (active); in [9], -58.6% (active). Moreover, the growth in assay [7] was -25.1% (active); in assay [8] it was -71.1% (active).

On to `CN1c2ccccc2C(C)(C)C12C=Cc1cc(O)ccc1O2` (centres undefined), for which the growth is -22.8% (active) in assay [2]; 67.3% in [3]; 82.5% in assay [10]; 72.9% in assay [4]; 71.4% in assay [5]; -7.4% (active) in assay [6]. The figures for the growth in assay [9], in [7] and in assay [8] were 4.21% (active), -7.66% (active) and 26.4%, respectively.

For the molecule `COc1ccccc1/C=C\C(=O)c1ccccc1`, the growth is 15.3% in assay [1]; -13.3% (active) in [2]; 75.8% in assay [3]; 81.2% in [4]; 94.5% in [5]; 64.4% in assay [6]. For the same molecule, the growth is 86% in [7] and 14.2% in assay [8].

With `CN(C)c1ccc(C(=C2C=CC(=[N+](C)C)C=C2)c2ccc(N(C)C)cc2)cc1` (tested in a mixture with another compound), the growth in [2] is -52.6% (active); in assay [3] it was -23.2% (active); in assay [5] it was -81.1% (active); in assay [6], -63.8% (active); in assay [9], -93.5% (active); in assay [7], -1.97% (active). Also, the growth in [8] was -4.74% (active).

As for `CNc1ccc(N)cc1`, the growth in assay [1] was 119%; in assay [3] it was 113%; in assay [10], 106%; in [4] it was 89.6%; in assay [5], 114%; in assay [6], 101%. Also, the growth in assay [9] was 112%; in assay [7] it was 109%; in assay [8] it was 87.6%.

Regarding `CCCCCC(CCCCC)C(=O)O`, the growth in assay [1] is 99.7%; in assay [2], 97.3%; in assay [3] it was 113%; in assay [5], 98.4%; in assay [6], 96.3%; in [9] it was 118%. Moreover, the growth was 104% in assay [7] and 117% in [8].

For `Oc1c(Br)c(Br)c(O)c(Br)c1Br`, the growth in assay [1] is 63.2%; in assay [2] it was 104%; in [3] it was 102%; in assay [5] it was 156%; in assay [6], 115%; in [9], 5.11% (active). For the same molecule, the growth in assay [7] is 144%; in assay [8], 102%.

For `CC1(C)CC([P+](c2ccccc2)(c2ccccc2)c2ccccc2)=NN1`, the growth in assay [2] is 16.2%; in assay [3], 32.3%; in [5] it was 33.2%; in assay [6], -22.8% (active); in assay [9], 23.7%; in [7], 72.1%. In assay [8], the growth was 105%.

For the molecule `N#CSCc1ccc(CSC#N)c(Cl)c1`, the growth in assay [1] was 6.77% (active); in assay [2] it was 41.9%; in [3], 95.6%; in assay [5], 115%; in [6] it was 91.2%; in assay [9], 77.9%. Besides, the growth is 94.1% in assay [7] and 77.9% in assay [8].

In the case of `CCCCCCCCCCCCCCCC[N+](C)(CCO)Cc1cnc[nH]1` (centres undefined), the growth in assay [2] is -58.3% (active); in [3] it was -4.26% (active); in [10], -13.7% (active); in assay [4], -1.06% (active); in assay [5], -21% (active); in assay [6], -54.5% (active). The values for the growth in assay [7] and in assay [8] were -19.4% (active) and 94.5%, respectively.

With `Cc1ccc2nc(-[n+]3cc4ccccc4cc3C)ccc2c1`, the growth in assay [1] was 33.2%; in [2], 15.1%; in [3], 33.6%; in [4] it was 28.6%; in assay [5], 38.3%; in [6] it was 46.4%. The figures for the growth in assay [7] and in [8] were 67.3% and 109%, respectively.

As to `Oc1c(Cl)cc(Cl)c2cccnc12`, the growth in [1] is 32.7% and 31.9%; in assay [2], 50.3% and 50.1%; in assay [3], 41.2%; in assay [4] it was 50.1% and 45.7%; in [5], 86.5% and 65.8%; in [6], 52.9%. The growth in assay [9] was 68% and 15.3%; in assay [7] it was 72.9% and 52%; in assay [8], 27.4% and 29.3%.

Regarding `CCN(CC)CC(C)(C)C(=O)/C=C/c1ccc(Cl)c(Cl)c1`, the growth in assay [1] is 10.3%; in assay [2] it was 2.2% (active); in [3], -21.6% (active); in assay [5], 42.7%; in [6], -7.68% (active); in assay [9], -66.3% (active). Moreover, the figures for the growth in assay [7] and in [8] were 10.2% and -12.6% (active), respectively.
